The source of these data is PubChem BioAssay (NCATS).

Experiment [1] deals with Cellular tumor antigen p53 (Homo sapiens) (UniProt P04637). As to the kind of experiment: Primary qHTS for small molecule compounds that upregulate eGFP-tagged delta133p53alpha (in N-terminal) cells. (AID 2060322). Also: nearly all actives have a fitted effect of over 75% in size. Also: potency is read from the fitted curve at half-maximal effect.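 As to activation: cells pre-induced with doxycycline then dosed without doxycycline; series mostly up to about 56 µM; 0% = DMSO vehicle and 100% = reference activator.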 Conditions: NCI-H358 eGFP-delta133p53alpha fluorescence, 24 h; activation: stronger effect = higher value. Put shortly:
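NCI-H358 cells pre-induced 24 h with 10 ng/ml doxycycline for eGFP-delta133p53alpha, plated dox-free and exposed 24 h at 37C to titrated compounds. Fixed, Hoechst-stained; gated GFP peak intensity by laser scanning cytometry, normalized to DMSO (0%) and 57.5 uM 5-azacytidine (100%).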

Experiment [2] has as its target Aldehyde dehydrogenase, mitochondrial (Homo sapiens) (UniProt P05091). Put plainly: qHTS for Inhibitors of the Aldehyde Dehydrogenase Family (ALDH2) Primary screen (AID 2061308).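 Also: plate controls were vehicle for no effect and reference inhibitor for full effect; nearly all actives have a fitted effect of over 55% in size.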
Experiment [3] deals with Retinaldehyde dehydrogenase 3 (Homo sapiens) (UniProt P47895). As to the kind of experiment: qHTS for Inhibitors of the Aldehyde Dehydrogenase Family (ALDH1A3) Primary screen (AID 2061315).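 Also: plate controls were DMSO vehicle for no effect and reference inhibitor for full effect.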 In general terms: qHTS replaces the single test concentration by a dilution series.
Experiment [4] is described as follows: BET inhibitor-based combinations targeting novel dependencies in MECOM-rearranged (r) AML: SET-2 cell line (AID 2202231). Also: nearly all actives have a fitted effect of over 35% in size. Also: potency is read from the fitted curve at half-maximal effect.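 As to viability: plate controls were DMSO treated cells for no effect and wells without cells for full effect.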 Conditions: SET-2 AML cells viability, CellTiter-Glo luminescence, 48 h; viability: stronger effect = lower value, concentration not given here. Put shortly: (§1)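 500 cells/well; 11-pt dose curve; 48 h, standard incubator; CellTiter-Glo luminescence after 15 min RT; DMSO/empty-well normalization; AUC plus Z-AUC (mean-centered within each line).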
On the technique in general: In ATP-based viability assays light output follows the ATP content of the culture.

A short description of experiment [5]: BET inhibitor-based combinations targeting novel dependencies in MECOM-rearranged (r) AML: OCI-AML3 cell line (AID 2202232). Also: potency is read from the fitted curve at half-maximal effect; nearly all actives have a fitted effect of over 35% in size. The note with it: Potency: OCI-AML3 viability. Put shortly:
as §1

Experiment [6] in a line: BET inhibitor-based combinations targeting novel dependencies in MECOM-rearranged (r) AML: MV-4-11 cell line (AID 2202233). Also: potency is read from the fitted curve at half-maximal effect; nearly all actives have a fitted effect of over 45% in size. Put shortly: (§2)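 Cells were plated at 500 per well and exposed to each drug across an 11-point dose range for 48 hr at standard incubator conditions. Viability was read by CellTiter-Glo luminescence, and activity was expressed as AUC and per-cell-line Z-transformed AUC.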

Experiment [7] is described as follows: BET inhibitor-based combinations targeting novel dependencies in MECOM-rearranged (r) AML: HNT-34 cell line (AID 2202234). Also: potency is read from the fitted curve at half-maximal effect; nearly all actives have a fitted effect of over 35% in size. Put shortly:
as §2

The nature of experiment [8]: BET inhibitor-based combinations targeting novel dependencies in MECOM-rearranged (r) AML: UCSD-AML1 cell line (AID 2202235). Also: potency is read from the fitted curve at half-maximal effect; nearly all actives have a fitted effect of over 40% in size. Put shortly:
as §2

Experiment [9] is described as follows: BET inhibitor-based combinations targeting novel dependencies in MECOM-rearranged (r) AML: AML-191 cell line (AID 2202236; also: potency is read from the fitted curve at half-maximal effect; nearly all actives have a fitted effect of over 35% in size). Put shortly:
as §1

Experiment [10] is described as follows: BET inhibitor-based combinations targeting novel dependencies in MECOM-rearranged (r) AML: AML-194 cell line (AID 2202237; also: potency is read from the fitted curve at half-maximal effect; nearly all actives have a fitted effect of over 40% in size). Put shortly: as §1

Values joined by “and” are separate entries in the source; they are usually repeats but may differ in a detail not shown here. Equal entries are not always repeated. Inconclusive results are not listed. A number with no mark means an inactive call. Active and inactive are the calls of the source. Calls follow the shape of the dose curve; as a rule, active = well fitted curve in the direction sought with a large enough effect; inconclusive = small, poorly fitted or top-dose-only effect, or another doubt; inactive = no such curve, though single readings can be large; an effect the other way counts as inactive or inconclusive.

Chain of Cellular tumor antigen p53 (Homo sapiens) (P04637 whole entry, looked up): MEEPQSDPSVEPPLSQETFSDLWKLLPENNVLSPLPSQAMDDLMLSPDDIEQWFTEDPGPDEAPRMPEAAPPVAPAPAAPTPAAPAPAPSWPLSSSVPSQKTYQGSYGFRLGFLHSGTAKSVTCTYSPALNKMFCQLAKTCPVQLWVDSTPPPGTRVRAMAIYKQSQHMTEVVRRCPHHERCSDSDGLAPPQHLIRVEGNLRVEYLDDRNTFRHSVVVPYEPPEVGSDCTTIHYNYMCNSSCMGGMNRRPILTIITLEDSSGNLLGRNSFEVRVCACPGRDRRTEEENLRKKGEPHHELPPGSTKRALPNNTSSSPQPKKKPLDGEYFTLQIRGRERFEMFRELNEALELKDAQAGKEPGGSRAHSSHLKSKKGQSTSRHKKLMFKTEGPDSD

Usually viability stands for a read-out of living cells in per cent, often relative to untreated cells. For the compound `CC(=O)NC(C)c1ccc(Oc2ccc(OC(C)C)cc2)cc1` (configuration not stated), the activation in experiment [1] is 15.3%. Moreover, the Potency result in [2] and in experiment [3] was “inactive” each time. In addition, the viability in [4] is 87.6%.
Take `COc1c(OCCCN2CCOCC2)ccc2c3n(c(=NC(=O)c4cnc(N)nc4)nc12)CCN3`: the activation in [1] was 8.4% and -29.5%. Further, the activity change, negative = inhibition in experiment [2] was -4.59% [at 11.2 µM]; in experiment [3], 13.9% [at 11.2 µM]. For the same compound, the Potency in experiment [4] was 1080 nM (active); in experiment [5], 34 nM (active); in experiment [6], 85.5 nM (active); in [7] it was 959 nM (active).
Turning to `CC(O)/C=C/C1OC(=O)CC1Nc1ccc(C(=O)O)cc1` (configuration not stated), the activation in [1] was -6.11%. Also, the Potency entry in [2] and in [3] was “inactive” in each case.
Turning to `CC(C)n1nc(-c2ccc3oc(N)nc3c2)c2c(N)ncnc21`, the activation in experiment [1] was 5.06% and 13.4%. The Potency result in experiment [2] and in [3] was “inactive” in each case. Moreover, the Potency in experiment [4] is 148 nM (active); in experiment [5], 417 nM (active); in experiment [6] it was 37.2 nM (active); in experiment [7], 23.5 nM (active); in experiment [8], 11.8 nM (active).
As for `COCCCc1sc(-c2ccccc2)nc1C(=O)Nc1ccccc1-c1nc2cc(CN3CCCC3)cnc2s1`, the activation in experiment [1] is -4.33%. Also, the Potency result in experiment [2] and in experiment [3] was “inactive” each time. The viability in experiment [4] was 121%. For the same compound, in experiment [5], the Potency was 9100 nM (active).
Take `Cn1cnc2c(F)c(Nc3ccc(Br)cc3Cl)c(C(=O)NOCCO)cc21`: the activation in [1] was 24.1%. Also, the Potency entry in experiment [2] and in [3] was “inactive” throughout. For the same compound, the viability in experiment [4] is 95.4%. Moreover, the Potency in experiment [5] is 29.5 nM (active).
As to `CNC(=O)c1nn(C)c2c1C(C)(C)Cc1cnc(Nc3ccc(N4CCN(C)CC4)cc3)nc1-2`, the Potency in [1] is 38.5 µM (active) and 9.53 µM (active); in experiment [4] it was 833 nM (active); in [5], 5250 nM (active); in experiment [6], 132 nM (active); in experiment [7] it was 263 nM (active); in experiment [8] it was 934 nM (active). The Potency is 1180 nM (active) in experiment [9] and 1320 nM (active) in experiment [10]. Also, the Potency result in experiment [2] and in experiment [3] was “inactive” throughout.
